Beta apoptosis – beta cell apoptosis inhibition | INS-1E cytokine-induced death, ATP luminescence, 48 h; percent of positive-control rescue, neutral wells zero | protection from apoptosis, % (no concentration beside the values) | hit rate 0.8% among 300,000 | AID 435005;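 active means Every replicate reaches about 75%, or at least half do and their mean reaches it too, limit read from the data; inconclusive means At least half of replicates reach the limit but their mean does not; inactive means Under half of replicates reach the limit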;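 further: 0% = cytokine-treated negative control wells and 100% = positive control rescue; higher means more ATP so stronger rescue from cytokine killing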
PP1 inh – blocks human PP1-alpha phosphatase, a PP5 counter-screen; P62136; purified PP1alpha, OMFP fluorescence; inhibition, % at 6.7 µM; hit rate 0.9% among 320,000;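 active means inhibition above the mean inhibition of all tested compounds plus 3 SD, computed separately for each screening campaign, cut at about 15% in these data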
PP5 primary – PP5 (human) phosphatase inhibition; purified PP5c, OMFP substrate fluorescence; inhibition, % at 6.7 µM; P53041; AID 1987; hit rate 0.18% among 320,000;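 active means inhibition above the campaign's mean inhibition across all tested compounds plus 3 SD, cut at about 9.5% in these data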;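 further: 0% = DMSO only and 100% = 100 µM cantharidin control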
Target sequence (P53041 whole entry, looked up): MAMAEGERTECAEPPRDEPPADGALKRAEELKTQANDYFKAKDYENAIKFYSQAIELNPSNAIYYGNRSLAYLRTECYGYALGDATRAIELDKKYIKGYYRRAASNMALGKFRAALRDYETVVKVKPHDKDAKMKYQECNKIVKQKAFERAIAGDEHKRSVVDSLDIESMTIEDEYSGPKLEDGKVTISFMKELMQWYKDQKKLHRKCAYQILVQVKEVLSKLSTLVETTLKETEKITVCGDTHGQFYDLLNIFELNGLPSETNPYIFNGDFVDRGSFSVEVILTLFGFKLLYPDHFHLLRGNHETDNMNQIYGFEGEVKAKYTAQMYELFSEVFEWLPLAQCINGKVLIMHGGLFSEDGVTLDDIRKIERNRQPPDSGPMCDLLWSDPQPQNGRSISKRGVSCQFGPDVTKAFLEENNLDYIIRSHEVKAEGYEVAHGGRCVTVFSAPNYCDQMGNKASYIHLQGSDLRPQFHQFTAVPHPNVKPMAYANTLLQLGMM
CSC inhib – cancer stem cell inhibition; cancer stem cell-like cells viability, luminescence; inhibition, % at 7.5 µM; hit rate 1.1% among 300,000; in the data active means inhibition above about 75%; inconclusive means no clear call, values can overlap the other calls; tested in HMLE shEcad cells
Calb FLC – C. albicans growth modulation with fluconazole. C. albicans CaCi-2 (fluconazole-resistant clinical isolate) + fluconazole, Alamar Blue growth, 48 h. growth inhibition, % (concentration not given with the values). hit rate 0.57% among 300,000;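 active means growth inhibition above about 58% in most replicates, limit read from the data, passing the limit was not always enough; inconclusive means exactly half the replicates above a set limit; inactive means most replicates below a set limit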;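 further: all wells also contain fluconazole at 8 µg/ml as a sub-toxic cotreatment; 0% = median of DMSO wells and 100% = median of geldanamycin control wells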
Mdm2-MdmX inh – inhibitors of human Mdm2/MdmX interaction; AID 485346; SaOS-2 split-luciferase Mdm2/MdmX complementation, luminescence; O15151+Q00987; hit rate 3% among 330,000; inhibition, % at 8 µM;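 active means inhibition of at least 50% at 8 µM in the primary screen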
Mdm2 MdmX conf – human Mdm2/MdmX binding inhibition, confirmed | luminescent assay | hit rate 55% among 10,000 | shares compounds with Mdm2-MdmX inh | inhibition, % at 8 µM; in the data active means inhibition above about 40%
FLuc counter – full-length luciferase inhibition in Mdm2/MdmX counter-screen | SaOS-2 full-length luciferase counterscreen, luminescence | inhibition, % at 8 µM | hit rate 77% among 6,200 | AID 504607 | shares compounds with Mdm2-MdmX inh;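 active means mean inhibition at 8 µM reaching about 37%, which flags the compound as non-specific, limit read from the data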;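 further: p53-null SaOS-2 cells with luciferase driven by a doxycycline-inducible promoter; compound on cells about two nights before reading with doxycycline added after day one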
An asterisk follows results filed as active; ? = inconclusive; · = not tested or not shown; + = active, no number. Hits are enriched below; roughly 4.9% of the tested compounds scored in any of these assays.

SMILES	Beta apoptosis	PP1 inh	PP5 primary	CSC inhib	Calb FLC	Mdm2-MdmX inh	Mdm2 MdmX conf	FLuc counter
COc1ccc(CCn2c(N3CCN(C)CC3)nc3c2c(=O)[nH]c(=O)n3C)cc1	-3	-6	2	-10	-11	21	·	·
O=C(Cc1ccsc1)OCC(=O)c1ccccc1	-6	·	·	-6	·	5	·	·
Cc1ccn2c(NC3CCCC3)c(-c3ccncc3)nc2c1	-5	-1	3	-8	-33	-26	·	·
COc1ccc(-c2c(-c3cc(OC)cc(OC)c3)sc3ccc(OC)cc23)cc1	-1	·	·	20	·	2	·	·
Nc1nc(Cl)nc2c1ncn2C1CC(O)C(CO)O1 (stereo not drawn)	36	-4	2	74	9	81*	77*	26
Cc1ccc2c(c1)C1CN(C)CCC1N2Sc1ccccc1[N+](=O)[O-] (stereo not drawn)	-5	1	2	10	97*	61*	40*	62*
Oc1c(Cl)cc(Cl)cc1Sc1cc(Cl)cc(Cl)c1O	28	40*	9	120*	·	100*	92*	17
CCC(=O)NC(c1ccc(OC)cc1)c1c(O)ccc2ccccc12 (stereo not drawn)	12	5	3	57	-1	63*	62*	71*
COc1ccc2c(c1)-c1c(ssc1=S)C(C)(C)N2	-14	1	2	9	41	92*	87*	55*
COc1ccc2sc3c(=O)[nH]c4ccccc4c3c2c1	41	-1	1	-6	19	72*	74*	44*
COc1cc2ccccc2cc1C(=O)N(CCN(C)C)c1nc2ccc(C)cc2s1	21	8	4	-8	-3	68*	56*	45*
CCOc1ccc(C(=O)NCCC2=CCCCC2)cc1OCC	-2	3	-3	5	-7	-2	·	·
COc1ccc(-n2nc(C(=O)NCC(=O)NCCCN3CC(C)CC(C)C3)c3ccccc3c2=O)cc1OC (stereo not drawn)	-9	-4	3	-14	-11	2	·	·
O=C(Nc1ccc(N2CCN(c3ccc(C(F)(F)F)cn3)CC2)nc1)c1cccs1	-6	0	1	-2	-7	56*	6	·
CC(=O)Nc1c(C)nn(-c2ccc([N+](=O)[O-])cc2)c1C	-5	-1	-3	1	-15	13	·	·
Cc1ccc2nc(SCC(=O)Nc3cc(C(F)(F)F)ccc3N3CCOCC3)[nH]c2c1	45	2	1	62	-1	84*	65*	91*
O=C(NNc1ccccc1[N+](=O)[O-])Nc1ccccc1	-8	-3	0	6	-22	14	·	·
CCOc1cc(/C=C(/C#N)c2nc3ccccc3[nH]2)ccc1Oc1ccc([N+](=O)[O-])cn1	24	7	1	5	16	49	·	·
Cc1ccc(C(=O)NCCCN2CCOCC2)cc1S(=O)(=O)N1CCOCC1	-2	-4	2	23	·	20	·	·
COc1ccc(C)cc1NC(=O)CSc1ccc(-c2ccccn2)nn1	2	0	3	57	·	54*	55*	52*
Cc1nc2ccc(C(=O)N3c4ccccc4CC3C)cc2s1 (stereo not drawn)	8	-5	0	-7	116*	66*	58*	50*
CCOC(=O)c1[nH]c(C)c(C(=O)N2CCc3ccccc32)c1C	19	2	3	47	-1	63*	57*	82*
COc1cccc(CN2CC(C(=O)NCc3ccc(Cl)s3)CCC2=O)c1 (stereo not drawn)	·	·	·	·	-6	8	·	·
CCc1ccc(NC(=O)C(C)n2nc(C)c([N+](=O)[O-])c2C)cc1 (stereo not drawn)	10	-1	1	14	-5	4	·	·
CCCN1CCC(NC(=S)Nc2cccc(Cl)c2Cl)CC1	2	-2	-2	-7	-7	30	·	·
SMILES	Beta apoptosis	PP1 inh	PP5 primary	CSC inhib	Calb FLC	Mdm2-MdmX inh	Mdm2 MdmX conf	FLuc counter
Cc1ccc(C)c(OCCCNCc2ccccc2)c1	·	0	2	2	-1	18	·	·
CCCn1c(N)c(C(=O)CSc2nc3ccccc3c(=O)n2Cc2ccccc2)c(=O)[nH]c1=O	5	-3	1	20	3	14	·	·
Nc1ccc2nc3n(c(=O)c2c1)CCC3	-4	1	-3	8	13	13	·	·
COc1cccc(Nc2nc(N)nc(CCl)n2)c1	-11	-1	1	-1	-3	50	·	·
CC1CCCN(C(=O)CN2C(=O)CSc3ccc(S(=O)(=O)N4CCOCC4)cc32)C1 (stereo not drawn)	-4	1	2	-7	-8	8	·	·
O=C1C(=O)N(c2nccs2)C(c2ccccc2F)/C1=C(\O)c1ccc2c(c1)OCCO2 (stereo not drawn)	-7	3	1	24	-2	71*	68*	37*
COc1ccc(C(CC(=O)O)NC(=O)COc2ccc(C)cc2)cc1OC (stereo not drawn)	-2	-2	-2	-2	-6	-26	·	·
CCn1cc([N+](=O)[O-])c(C(=O)Nc2nc(-c3ccc(C)cc3)c(C)s2)n1	-19	2	1	102*	?	55*	32	·
C[C@@H]1CN([C@@H](C)CO)C(=O)c2cc(NC(=O)Nc3ccc(F)cc3)ccc2O[C@@H]1CN(C)Cc1ccc(Oc2ccccc2)cc1	59	·	·	137*	·	94*	21	·
Clc1cc(Br)ccc1OCCCNCc1ccccc1	7	10	2	37	-7	55*	11	·
O=C(N[C@H]1C/C=C\C[C@@H](CC(=O)N(CCO)Cc2ccccc2)C(=O)NC[C@H](c2ccccc2)OC1=O)OCC1c2ccccc2-c2ccccc21	10	·	·	104*	·	58*	12	·
Cc1nn(-c2ccc(F)cc2)c(Cl)c1/C=C1\C(=O)Nc2ccccc21	-5	5	5	79*	·	59*	62*	68*
CCOC(=O)c1c(-c2ccccc2)oc2ccc(OCC)cc12	-1	-2	3	11	-12	4	·	·
O=C1C(NS(=O)(=O)c2cccs2)=C(N2CCOCC2)C(=O)c2ccccc21	10	-1	2	5	5	-13	·	·
CC(C)c1nnc(NC(=O)CS(=O)(=O)Cc2ccccc2)s1	-6	-1	-1	-7	3	-6	·	·
Cc1cc(C)c2nc(N(CCCN(C)C)C(=O)c3ccc(S(=O)(=O)N4CCCCCC4)cc3)sc2c1	·	7	4	0	3	80*	50*	71*
C[C@@]12CCC=C[C@H]1[C@H](c1ccc(/C=C/c3ccccc3)cc1F)N(Cc1ccccc1)C2=O	36	11	3	28	-9	42	·	·

Screening data: PubChem, several laboratories
